This is part of a sample that, as a whole, favours compounds with a hit. Of some 83,000 tested, about 20% had one in any assay.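 Each cell line was grown in a 96-well plate and treated with one concentration of compound for 48 hours. Values below 10 were considered active.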 Unmarked numbers belong to inactive results. Active and inactive are the calls of the source.

Some test systems named below: SK-MEL-2 melanoma; SN12C renal; UO-31 renal; TK-10 renal; ACHN renal; CAKI-1 renal; A498 renal; MOLT-4 leukemia; SR leukemia; RPMI-8226 leukemia; OVCAR-5 ovarian; OVCAR-4 ovarian; SK-OV-3 ovarian; IGROV1 ovarian; OVCAR-3 ovarian; HS 578T breast; NCI/ADR-RES ovarian; OVCAR-8 ovarian.
Test in all cases: NCI-60 one-dose screen, 48 h (100 = growth as untreated, 0 = no growth, -100 = all killed)
What all share (settings): 10 µM unless noted

As to `COc1cc2c(cc1OC)-c1cc(OC)c(OC)cc1C(CN(C)C)C2` (stereo not drawn), the growth with SK-MEL-2 melanoma is 29% [100 µM]; in the test on SN12C renal, 43.7% [100 µM]; in the test on UO-31 renal, 68.1% [100 µM]; in the test on TK-10 renal, 65.7% [100 µM]; in the test on ACHN renal, 44.6% [100 µM]; in the test on CAKI-1 renal, 11.6% [100 µM]. Besides, the growth in the test on A498 renal was 52.6% [100 µM]; in the test on MOLT-4 leukemia, 103% [100 µM]; with SR leukemia, 53.9% [100 µM]; with RPMI-8226 leukemia, 67.7% [100 µM]; in the test on OVCAR-5 ovarian, 86% [100 µM]; with OVCAR-4 ovarian, -20.7% [100 µM] (active). Besides, the growth was 6.96% [100 µM] (active) with SK-OV-3 ovarian; 60.7% [100 µM] in the test on IGROV1 ovarian; 59.9% [100 µM] in the test with OVCAR-3 ovarian; 10.3% [100 µM] in the test with HS 578T breast; 26.9% [100 µM] with NCI/ADR-RES ovarian.
With `CCCCCc1c(C)[nH]c(/C=C2\N=C(c3ccc[nH]3)C=C2Oc2ccc(OC)cc2)c1C`, the growth was -74.4% [100 µM] (active) with SK-MEL-2 melanoma; -88.6% [100 µM] (active) with SN12C renal; -75.7% [100 µM] (active) in the test with UO-31 renal; -60.2% [100 µM] (active) in the test on TK-10 renal; -59.8% [100 µM] (active) with ACHN renal; -73.9% [100 µM] (active) in the test on CAKI-1 renal. In addition, the growth is -89.3% [100 µM] (active) in the test on A498 renal; -34% [100 µM] (active) in the test with MOLT-4 leukemia; -9.14% [100 µM] (active) in the test on SR leukemia; -37.7% [100 µM] (active) in the test with RPMI-8226 leukemia; -65.3% [100 µM] (active) in the test on OVCAR-5 ovarian; -99.7% [100 µM] (active) with OVCAR-4 ovarian. For the same compound, the growth in the test with SK-OV-3 ovarian is -63.2% [100 µM] (active); in the test on IGROV1 ovarian, -70.6% [100 µM] (active); in the test with OVCAR-3 ovarian it was -95% [100 µM] (active); with HS 578T breast it was 0.631% [100 µM] (active); in the test on NCI/ADR-RES ovarian it was -78% [100 µM] (active).
For the compound `N=C(N)c1ccc(-c2ccc(-c3ccco3)o2)cc1F`, the growth in the test on SK-MEL-2 melanoma was -66.8% (active); with SN12C renal it was 39.8%; in the test with UO-31 renal, -57.2% (active); with ACHN renal, 12.2%; in the test on CAKI-1 renal it was 23.1%; with A498 renal it was 11.6%. For the same compound, the growth in the test on MOLT-4 leukemia was 0.311% (active); in the test with SR leukemia it was -9.28% (active); in the test on RPMI-8226 leukemia, -23.2% (active); in the test on OVCAR-8 ovarian it was 45%; in the test with OVCAR-5 ovarian, 17.8%; in the test on OVCAR-4 ovarian it was 42%. In addition, the growth in the test with SK-OV-3 ovarian was 40.1%; with IGROV1 ovarian, 11.9%; in the test with OVCAR-3 ovarian, 54.1%; in the test on HS 578T breast, 48.8%; with NCI/ADR-RES ovarian, 45.2%.
With `CC(C)(C)c1cc(C[P+](c2ccccc2)(c2ccccc2)c2ccccc2)cc(C(C)(C)C)c1O`, the growth is -39.9% (active) in the test on SK-MEL-2 melanoma; 12.2% in the test on SN12C renal; -11.4% (active) in the test with UO-31 renal; -3.05% (active) in the test with TK-10 renal; -10.8% (active) in the test on ACHN renal; -2.21% (active) in the test with CAKI-1 renal. For the same compound, the growth in the test on A498 renal is -17.1% (active); with MOLT-4 leukemia, -7.18% (active); in the test on SR leukemia it was -22.3% (active); with RPMI-8226 leukemia, -35% (active); in the test on OVCAR-5 ovarian it was 20.8%; in the test with OVCAR-4 ovarian, 16.2%. Further, the growth was -0.717% (active) in the test on SK-OV-3 ovarian; 12.1% with IGROV1 ovarian; 13.8% in the test on OVCAR-3 ovarian; 16.2% with HS 578T breast; 73.2% with NCI/ADR-RES ovarian.
